Sampled rows, rich in hits. Any-hit rate of the full collection: about 2.2%.
cardiac RTF act – cardiac RTF calcium sensitivity activators, primary screen, biochemical, IANBD-TnC fluorescence, EC20 calcium. IANBD-labeled TnC RTF fluorescence at EC20 calcium; 0% EC20 calcium, 100% full calcium. activation, % at 7.2 µM. 340,000 tested, 0.24% active. AID 493008, 2010;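 active means activation above the mean over all tested compounds plus 3 SD, cut at about 30% in these data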;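 further: rise in fluorescence read as greater calcium sensitivity of cardiac thin filaments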
Cardiac RTF inh – cardiac RTF calcium sensitivity inhibitors, primary screen, biochemical, IANBD-TnC fluorescence, EC70 calcium; Troponin I, cardiac muscle (Homo sapiens) + Troponin T, cardiac muscle (Homo sapiens) + …; IANBD-labeled cardiac RTF, Ca2+ fluorescence; inhibition, % at 7.15 µM; 340,000 tested, 0.12% active;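 active means inhibition above the mean inhibition of all tested compounds plus 3 SD, cut at about 17% in these data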;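 further: assay run at fixed EC70 calcium of 1.6 mM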
CRFBP-R2 agonist – agonists of CRF-BP/CRF-R2 complex, primary screen, cell-based, HEK293, calcium dye fluorescence, uHTS; CRF-binding protein / CRF receptor 2 complex (human); calcium dye fluorescence (FLIPR); percent of saturating CRF peptide response; activation, % at 13.2 µM; 350,000 tested, 0.46% active;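 active means activation of at least 50%, plus an integration ratio under a set limit after plate pattern correction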;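 further: plate controls were neutral control wells without compound for no effect and CRF at EC100 for full effect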
CRFR2-BP antag – antagonists of CRF-BP/CRF-R2 complex, primary screen, cell-based, HEK293, calcium dye fluorescence, uHTS. CRF-induced calcium fluorescence. inhibition, % at 11.8 µM. 350,000 tested, 0.59% active;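 active means inhibition of the ligand-induced calcium signal above about 50% at the single tested concentration, limit read from the data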
Myeloid diff MLP – induction of myeloid progenitor differentiation, primary screen, cell-based, flow cytometry, MLPCN library; ER-HoxA9 myeloid progenitors, lysozyme-GFP differentiation; calls only at 10 µM; 360,000 tested, 1% active; AID 624256, 2012;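 active means normalized GFP-positive differentiation at or above the plate's own cutoff, the solvent-only control mean plus 3 SD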;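 further: cells exposed to compound for four days before flow analysis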
Myeloid diff – inducers of myeloid progenitor differentiation, confirmation, cell-based, GFP/Mac1 flow cytometry, cherry pick 01 | shares compounds with Myeloid diff MLP | ER-HoxA9 myeloid progenitors, GFP/Mac1 double-positive flow | calls only | 2,300 tested, 2% active;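 active means share of green or green-and-red cells above 9 and 9% in run 1 or 4 and 3% in run 2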
GFP autofluor – flagged as fluorescent in myeloid differentiation counter-screen | shares compounds with Myeloid diff MLP | ER-HoxA9 myeloid progenitors, no estrogen, GFP autofluorescence flow cytometry; vehicle wells 0%, positive control 100% | fluorescence response, % (no concentration beside the values) | 2,300 tested, 7.4% active | AID 651707;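 active means over 5% cells positive for green fluorescent reporter, or over 2% positive for both it and APC stain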;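 further: range taken on the double positive population between DMSO and positive control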
Active calls of the source: *; i = inactive; / = no result given; + = active, no number.

SMILES	cardiac RTF act	Cardiac RTF inh	CRFBP-R2 agonist	CRFR2-BP antag	Myeloid diff MLP	Myeloid diff	GFP autofluor
O=C(CCNC(=O)C1CCN(S(=O)(=O)c2ccccc2)CC1)NCc1ccc(Cl)c(Cl)c1	2.3	-2.1	0.2	-3.6	i	/	/
COc1ccc([C@H]2C[C@H](n3cc(COC(=O)c4ccccc4)nn3)[C@@H](O)CN2C(=O)C2CCCCC2)cc1	/	/	-3.0	38.6	i	i	0.3
Cc1ccc(S(=O)(=O)N(C)C[C@H]2Oc3c(NC(=O)Nc4cccc5ccccc45)cccc3C(=O)N([C@@H](C)CO)C[C@@H]2C)cc1	-0.6	-8.6	-1.3	-11.2	i	i	0.0
Cc1ccc(S(=O)(=O)c2cc3c(=O)n4ccccc4nc3n(Cc3ccco3)c2=N)cc1	-6.6	-1.3	65.6*	-1.8	i	i	0.0
COc1ccc(NC(=O)CSc2ccc3c(c2)OCCO3)cc1	-7.3	0.5	-0.4	6.6	i	/	/
C=CCC[C@H](Cc1ccc(F)cc1)C(=O)OC[C@@H](NC(=O)[C@H](CC=C)CC(=O)NCCO)c1ccccc1	3.1	-0.3	-2.1	-8.2	i	/	/
COC(=O)c1ccc(NC(=O)C(=O)N2CCN(C(=S)Nc3ccc(C)cc3)CC2)cc1	0.7	9.3	-3.7	-27.3	i	i	0.3
CCOc1ccccc1NC(=O)CNC(=O)CNC(=O)Cc1ccccc1	-0.4	-2.7	-0.8	-13.3	i	/	/
CC1CC(C)(C)NC(=S)N1CCCC(=O)NCc1ccccc1 (stereo not drawn)	8.1	10.5	2.6	-14.1	i	i	0.0
CCOP(=O)(OCC)/C(C#N)=C/c1ccc([N+](=O)[O-])cc1	5.4	-8.4	-0.9	-12.0	i	i	0.0
Cc1ccc(C(=O)/C=C/c2c[nH]c3ccccc23)cc1	0.6	-4.7	4.6	6.3	i	/	/
O=C(NNC(=O)c1ccccc1O)c1ccc(S(=O)(=O)Nc2ccccc2)cc1	1.0	-0.6	0.8	-15.5	i	/	/
CC(C)(CN1CCCC1)NS(=O)(=O)c1ccccc1	-5.0	-7.8	-2.4	1.7	i	i	0.0
CCN1C(=O)/C(=C/c2ccc(N3CCCC3)cc2)NC1=S	151.5*	-180.7	257.9*	-302.3	+	i	93.0*
CCCNC(=O)NC(=O)CSc1nc2ccccc2n1CC(C)C	1.1	2.1	0.3	-32.9	i	i	0.3
N#Cc1c(N)c2ccccn2c1C(=O)c1ccc(Br)cc1	0.1	2.0	-1.9	-27.4	i	/	/
COc1cc(-c2c(CCO)sc3ccccc23)cc(OC)c1OC	/	/	/	/	+	i	1.9
CCCn1cc(S(=O)(=O)CC(=O)NC2CCCCC2)c2ccccc21	-11.3	-8.1	0.9	-16.7	/	i	0.0
Cc1cccc(NC(=O)c2cc(NC(=O)c3ccco3)ccc2Cl)n1	-2.5	-16.2	-0.9	2.0	i	i	0.2
CCc1ccc(C(=O)C(C)OC(=O)Cc2n[nH]c(=O)c3ccccc23)cc1 (stereo not drawn)	-4.1	-1.7	1.1	14.6	+	i	0.0
Cc1noc(NS(=O)(=O)c2ccc(NC(=O)COc3ccccc3)cc2)c1C	6.3	-5.5	-2.0	1.0	i	/	/
Cc1cccc(CNc2ncc(-c3cccc([N+](=O)[O-])c3)n2C)c1	11.1	1.7	3.3	6.4	i	i	0.0
CN(C)N1C(=O)/C(=C/c2ccco2)SC1=Nc1ccccc1	4.2	-10.6	0.1	12.8	i	/	/
COc1ccc(CC(N)c2csc(NC(=O)c3cc(C(C)(C)C)nn3Cc3ccccc3)n2)cc1 (stereo not drawn)	/	/	/	/	+	i	0.0
CCOc1ccc(S(=O)(=O)N2CCCCC2)cc1NC(=O)c1ccccc1	-9.1	-5.8	0.5	-6.3	i	/	/
SMILES	cardiac RTF act	Cardiac RTF inh	CRFBP-R2 agonist	CRFR2-BP antag	Myeloid diff MLP	Myeloid diff	GFP autofluor
CCC1(c2ccc(F)cc2)NC(=O)N(CC(=O)N2CCN(S(=O)(=O)c3ccc(C)cc3C)CC2)C1=O (stereo not drawn)	4.3	-7.3	0.1	2.4	+	i	2.8
COc1cccc(NC(=O)CN(C)C(=O)CC2CCCC2)c1	-10.1	-11.5	1.5	-13.9	i	i	0.3
COc1ccc(C(C(=O)NC2CCCCC2)N(C(=O)Cc2c[nH]c3ccccc23)c2ccccc2C)cc1OC (stereo not drawn)	10.5	-7.6	0.5	12.0	i	/	/
CCOC(=O)Cn1c2c(c(=N)c3ccccc31)CCC2	9.6	11.6	-2.7	1.4	+	i	0.0
CC1Cc2ccccc2N1C(=O)CSc1nncs1 (stereo not drawn)	-0.2	-7.5	0.4	2.5	i	/	/
CCCn1nc(C(=O)N2CCN(S(=O)(=O)c3ccc(C)c(C)c3)CC2)c2ccccc2c1=O	2.5	2.4	2.0	4.3	i	/	/
COc1ccc(S(=O)(=O)Nc2ccccc2C)cc1	-6.0	-0.4	-1.3	-2.1	i	i	0.0
COC(=O)c1ccc2c(c1)NC1=C(C(=O)CC(C)(C)C1)C(c1ccncc1)N2 (stereo not drawn)	20.4	0.1	-2.9	-7.0	+	i	0.5
N#C/C(=C/c1cccn1-c1cccc(C(=O)O)c1)c1ccc(F)cc1	-2.2	-9.0	-0.5	26.6	+	i	0.9
COc1cccc(CNC(=O)C2CCCN(c3nc4ccccc4o3)C2)c1 (stereo not drawn)	18.2	-11.9	-4.2	11.9	i	i	0.0
Cc1ccc(-c2cnc3c(c2)C(=O)N([C@H](C)CO)C[C@@H](C)[C@@H](CN(C)C(=O)Cc2ccccc2)O3)cc1	/	/	0.3	6.2	i	i	0.3
COc1ccc(C(CNC(=O)CNC(=O)c2cccc(F)c2)N2CCOCC2)cc1 (stereo not drawn)	/	/	2.0	-26.6	i	/	/
CCC(C)Nc1nc(OC(C(F)(F)F)C(F)(F)F)nc(OC(C(F)(F)F)C(F)(F)F)n1 (stereo not drawn)	-18.9	-3.0	4.2	-10.6	+	i	0.4
O=C(Nc1ccc(Cl)cc1)c1cncs1	-8.8	5.9	-1.0	-10.5	i	/	/
Cc1cc(C)nc(-n2ncc3c2CC(c2ccccc2)CC3=O)n1 (stereo not drawn)	0.1	-10.2	0.0	-5.9	i	/	/
O=C(Nc1ccc(-c2nc3c(ccc4ccccc43)o2)cc1)c1ccco1	3.4	-3.6	1.8	36.9	+	i	0.3
COCC(=O)N(C)C[C@H]1Oc2ncc(C#C[C@H](C)O)cc2C(=O)N([C@@H](C)CO)C[C@H]1C	/	/	0.4	4.0	+	i	0.0

Bioassay records (PubChem)
